Source: PubChem BioAssay AID1159580 (chemical genetic matrix, 2015)
Out of some 5,500 compounds screened, about 2,000 (36%) were called active. Inconclusive results (about 18%) are left out. Rule as the data show it: active = normalized growth mostly below about 0.91 (no sharp cut-off); inconclusive = no clear call, values can overlap the other calls; inactive = mostly above about 0.92. This is one part of the list.

Test: chemical genetic growth profiling, strain panel (AID 1159580);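 also: tested at 20 µM; growth read once vehicle control cultures reached saturation at 30 °C; 1 = growth at the plate median or of vehicle wells; lower values mean less growth of the strain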
Details: growth OD
[1] = S. cerevisiae deletion strains, locus YDL101C, strain DUN1, active compounds read low
[2] = S. cerevisiae deletion strains, locus YHR030C, strain SLT2, active compounds read low
[3] = S. cerevisiae deletion strains, locus YMR263W, strain SAP30, active compounds read low
[4] = S. cerevisiae deletion strains, locus YPL055C, strain LGE1, active compounds read low
[5] = S. cerevisiae deletion strains, locus YAR019C, strain CDC15, active compounds read low
[6] = S. cerevisiae deletion strains, locus YBL105C, strain PKC1, active compounds read low
[7] = S. cerevisiae deletion strains, locus YBR135W, strain CKS1, active compounds read low
[8] = S. cerevisiae deletion strains, locus YBR136W, strain MEC1, active compounds read low
[9] = S. cerevisiae deletion strains, locus YBR160W, strain CDC28, active compounds read low
[10] = S. cerevisiae deletion strains, locus YDL017W, strain CDC7, active compounds read low
[11] = S. cerevisiae deletion strains, locus YDL108W, strain KIN28, active compounds read low
[12] = S. cerevisiae deletion strains, locus YDL132W, strain cdc53, active compounds read low
[13] = S. cerevisiae deletion strains, locus YDL214C, strain PRR2, active compounds read low
[14] = S. cerevisiae deletion strains, locus YDR052C, strain DBF4, active compounds read low
[15] = S. cerevisiae deletion strains, locus YDR226W, strain ADK1, active compounds read low
[16] = S. cerevisiae deletion strains, locus YDR477W, strain SNF1, active compounds read low
[17] = S. cerevisiae deletion strains, locus YER123W, strain YCK3, active compounds read low
[18] = S. cerevisiae deletion strains, locus YER133W, strain GLC7, active compounds read low
[19] = S. cerevisiae deletion strains, locus YFL009W, strain cdc4, active compounds read low
[20] = S. cerevisiae deletion strains, locus YFL029C, strain CAK1, active compounds read low
[21] = S. cerevisiae deletion strains, locus YFR003C, strain YPI1, active compounds read low
[22] = S. cerevisiae deletion strains, locus YFR019W, strain FAB1, active compounds read low
[23] = S. cerevisiae deletion strains, locus YFR028C, strain CDC14, active compounds read low
[24] = S. cerevisiae deletion strains, locus YGR040W, strain KSS1, active compounds read low
[25] = S. cerevisiae deletion strains, locus YGR052W, strain FMP48, active compounds read low
[26] = S. cerevisiae deletion strains, locus YGR092W, strain DBF2, active compounds read low
[27] = S. cerevisiae deletion strains, locus YHR079C, strain IRE1, active compounds read low
[28] = S. cerevisiae deletion strains, locus YHR082C, strain KSP1, active compounds read low
[29] = S. cerevisiae deletion strains, locus YHR205W, strain SCH9, active compounds read low
[30] = S. cerevisiae deletion strains, locus YJL095W, strain BCK1, active compounds read low
[31] = S. cerevisiae deletion strains, locus YJL128C, strain PBS2, active compounds read low
[32] = S. cerevisiae deletion strains, locus YJL157C, strain FAR1, active compounds read low
[33] = S. cerevisiae deletion strains, locus YJR016C, strain ILV3, active compounds read low
[34] = S. cerevisiae deletion strains, locus YJR066W, strain TOR1 (second series), active compounds read low
[35] = S. cerevisiae deletion strains, locus YJR066W, strain TOR1, active compounds read low
[36] = S. cerevisiae deletion strains, locus YKL048C, strain ELM1, active compounds read low
[37] = S. cerevisiae deletion strains, locus YKL067W, strain YNK1, active compounds read low
[38] = S. cerevisiae deletion strains, locus YKL101W, strain HSL1, active compounds read low
[39] = S. cerevisiae deletion strains, locus YKL193C, strain SDS22, active compounds read low
[40] = S. cerevisiae deletion strains, locus YKL203C, strain TOR2, active compounds read low
[41] = S. cerevisiae deletion strains, locus YLR113W, strain HOG1, active compounds read low
[42] = S. cerevisiae deletion strains, locus YLR133W, strain CKI1, active compounds read low
[43] = S. cerevisiae deletion strains, locus YLR403W, strain SFP1, active compounds read low
[44] = S. cerevisiae deletion strains, locus YML070W, strain DAK1, active compounds read low
[45] = S. cerevisiae deletion strains, locus YMR205C, strain PFK2 (second series), active compounds read low
[46] = S. cerevisiae deletion strains, locus YNL006W, strain LST8, active compounds read low
[47] = S. cerevisiae deletion strains, locus YNL020C, strain ARK1, active compounds read low
[48] = S. cerevisiae deletion strains, locus YNL161W, strain CBK1, active compounds read low
[49] = S. cerevisiae deletion strains, locus YNL183C, strain NPR1, active compounds read low
[50] = S. cerevisiae deletion strains, locus YNL207W, strain RIO2, active compounds read low
[51] = S. cerevisiae deletion strains, locus YNL222W, strain SSU72, active compounds read low
[52] = S. cerevisiae deletion strains, locus YNL307C, strain MCK1 (second series), active compounds read low
[53] = S. cerevisiae deletion strains, locus YOL136C, strain PFK27, active compounds read low
[54] = S. cerevisiae deletion strains, locus YOR061W, strain CKA2, active compounds read low
[55] = S. cerevisiae deletion strains, locus YOR119C, strain RIO1, active compounds read low
[56] = S. cerevisiae deletion strains, locus YOR231W, strain MKK1, active compounds read low
[57] = S. cerevisiae deletion strains, locus YOR329C, strain SCD5, active compounds read low
[58] = S. cerevisiae deletion strains, locus YPL031C, strain PHO85, active compounds read low
[59] = S. cerevisiae deletion strains, locus YPL153C, strain RAD53, active compounds read low
[60] = S. cerevisiae deletion strains, locus YPL204W, strain HRR25, active compounds read low
[61] = S. cerevisiae deletion strains, locus YPL209C, strain IPL1, active compounds read low
[62] = S. cerevisiae deletion strains, locus YPL256C, strain CLN2, active compounds read low
[63] = S. cerevisiae deletion strains, locus YPR025C, strain CCL1, active compounds read low
[64] = S. cerevisiae deletion strains, locus YPR106W, strain ISR1, active compounds read low
[65] = S. cerevisiae deletion strains, locus YPR111W, strain DBF20, active compounds read low
[66] = S. cerevisiae deletion strains, strain NNK1, active compounds read low
[67] = S. cerevisiae deletion strains, strain TSCII, active compounds read low

Measured: normalized growth

CC(C)(C)S(=O)(=O)/C(C#N)=C/N1CCCCC1
inactive: S. cerevisiae deletion strains, locus YBR229C, strain ROT2, active compounds read low 1.02 | [1] 0.989 | S. cerevisiae deletion strains, locus YDR150W, strain NUM1, active compounds read low 0.995 | S. cerevisiae deletion strains, locus YEL061C, strain CIN8, active compounds read low 1.05 | S. cerevisiae deletion strains, locus YGR078C, strain PAC10, active compounds read low 0.993 | [2] 1.02 | S. cerevisiae deletion strains, locus YHR087W, strain rtc3, active compounds read low 0.992 | S. cerevisiae deletion strains, locus YJL187C, strain SWE1, active compounds read low 0.986 | S. cerevisiae deletion strains, locus YJR043C, strain POL32, active compounds read low 0.983 | S. cerevisiae deletion strains, locus YJR075W, strain HOC1, active compounds read low 1.02 | S. cerevisiae deletion strains, locus YLR039C, strain RIC1, active compounds read low 1.02 | S. cerevisiae deletion strains, locus YLR058C, strain SHM2 (second series), active compounds read low 1.01 | S. cerevisiae deletion strains, locus YLR085C, strain ARP6, active compounds read low 1.04 | S. cerevisiae deletion strains, locus YLR262C, strain YPT6, active compounds read low 1.03 | S. cerevisiae deletion strains, locus YML094W, strain GIM5, active compounds read low 1.02 | S. cerevisiae deletion strains, locus YMR219W, strain ESC1, active compounds read low 1.02 | [3] 1 | S. cerevisiae deletion strains, locus YNL128W, strain TEP1, active compounds read low 1 | S. cerevisiae deletion strains, locus YNL153C, strain GIM3, active compounds read low 1 | S. cerevisiae deletion strains, locus YNL298W, strain CLA4 (second series), active compounds read low 1.02 | S. cerevisiae deletion strains, locus YNL322C, strain KRE1, active compounds read low 1.02 | S. cerevisiae deletion strains, locus YNR030W, strain Alg12, active compounds read low 1.02 | [4] 0.963 | S. cerevisiae deletion strains, locus YPL241C, strain CIN2, active compounds read low 1.02 | S. cerevisiae deletion strains, locus YPR135W, strain CTF4, active compounds read low 0.988 | S. cerevisiae strains, strain wild type, active compounds read low 1.01

O=c1c2ccccc2[nH]c(=S)n1-c1cccc(C(F)(F)F)c1
inactive: [5] 0.927 | [9] 0.923 | [1] 0.954 | [12] 0.944 | [13] 0.908 | [15] 0.956 | [17] 0.899 | [19] 0.95 | [21] 0.917 | [22] 0.97 | [23] 0.949 | [25] 0.914 | [26] 0.874 | [27] 0.837 | [28] 0.832 | [29] 0.748 | [31] 0.957 | [32] 0.925 | [34] 0.892 | [35] 0.799 | [36] 0.862 | [37] 0.927 | [38] 0.865 | [39] 0.917 | [41] 0.912 | [42] 0.895 | [44] 0.926 | [45] 0.894 | [46] 0.965 | [47] 0.886 | [48] 0.929 | [49] 0.852 | [50] 0.943 | [51] 0.944 | [52] 0.884 | [53] 0.93 | [54] 0.833 | [56] 0.872 | [57] 0.948 | [60] 0.719 | [61] 0.95 | [63] 0.946 | [64] 0.948 | [65] 0.962 | [66] 0.961 | [67] 0.889
active: [6] 0.811 | [7] 0.792 | [8] 0.774 | [10] 0.846 | [11] 0.565 | [14] 0.885 | [16] 0.427 | [18] 0.343 | [20] 0.633 | [24] 0.513 | [2] 0.334 | [30] 0.182 | [33] 0.717 | [40] 0.352 | [43] 0.459 | [55] 0.347 | [58] 0.589 | [59] 0.646 | [62] 0.824

FC(F)(F)c1cccc(-n2c(CSCc3cccc4ccccc34)n[nH]c2=S)c1
inactive: [5] 0.986 | [6] 1 | [7] 0.996 | [8] 1 | [9] 0.986 | [10] 0.993 | S. cerevisiae deletion strains, locus YDL028C, strain MPS1, active compounds read low 0.985 | [1] 0.989 | [11] 0.998 | [12] 0.988 | [13] 0.993 | [14] 1 | S. cerevisiae deletion strains, locus YDR054C, strain cdc34, active compounds read low 0.992 | [15] 0.986 | [16] 0.976 | [17] 0.958 | [18] 0.969 | [19] 0.978 | [20] 0.993 | [21] 1 | [22] 1.01 | [23] 0.994 | [24] 0.991 | [25] 1.08 | [26] 0.952 | [2] 1.12 | [27] 1.1 | [28] 1.09 | [29] 1.01 | S. cerevisiae deletion strains, locus YIL147C, strain SLN1, active compounds read low 0.999 | [30] 1.06 | [31] 0.979 | [32] 0.966 | [33] 0.993 | [34] 0.936 | [35] 1.09 | [36] 1 | [37] 0.989 | [38] 0.986 | [39] 0.99 | [40] 1.06 | [41] 1.07 | [42] 1 | [43] 0.973 | [44] 0.993 | S. cerevisiae deletion strains, locus YMR001C, strain CDC5, active compounds read low 0.992 | [45] 1 | S. cerevisiae deletion strains, locus YMR277W, strain FCP1, active compounds read low 0.976 | [46] 0.984 | [47] 1 | [48] 0.998 | [49] 1.13 | [50] 0.989 | [51] 0.997 | [52] 1 | S. cerevisiae deletion strains, locus YOL078W, strain AVO1, active compounds read low 0.99 | [53] 0.991 | [54] 0.977 | [55] 1.02 | [56] 1.09 | [57] 0.993 | [58] 0.977 | [59] 0.962 | [60] 0.967 | [61] 0.99 | [62] 1.1 | [63] 0.992 | [64] 0.981 | [65] 0.993 | [66] 1.01 | [67] 0.995

Cc1c(CC(C)(C)C(=O)O)n(Cc2ccc(Cl)cc2)c2ccc(F)cc12
inactive: S. cerevisiae deletion strains, locus YAL040C, strain CLN3, active compounds read low 0.974 | S. cerevisiae deletion strains, locus YCL061C, strain MRC1 (second series), active compounds read low 0.985 | S. cerevisiae deletion strains, locus YDR363W, strain ESC2, active compounds read low 0.986 | S. cerevisiae deletion strains, locus YER002W, strain NOP16, active compounds read low 0.978 | [3] 0.971 | S. cerevisiae deletion strains, locus YNL175C, strain NOP13, active compounds read low 0.985 | S. cerevisiae deletion strains, locus YNL197C, strain WHI3, active compounds read low 0.974 | S. cerevisiae deletion strains, locus YNL224C, strain SQS1, active compounds read low 0.978 | S. cerevisiae deletion strains, locus YOR083W, strain WHI5 (second series), active compounds read low 0.986 | [4] 0.923
